The supplement of paper PMC13380429
Where a name gives a salt, the structure may show the parent alone. Unmarked numbers belong to inactive results.

What follows are compounds tested on Vero E6 infected with SARS-CoV-2 (assay: inhibition of SARS-CoV-2 cytopathic effect; higher = more antiviral protection, active = above 15). Details: 833.33 nM; 48 h.

| SMILES | inhibition of SARS-CoV-2 cytopathic effect [%] |
| --- | --- |
| CCOc1ccc(Nc2nc(-c3c(C)nc4ccccn34)cs2)cc1 | 2.2 |
| O=C(O)CC/C=C\C[C@@H]1CO[C@H](c2ccccc2Cl)O[C@@H]1c1ccccc1O (racemic) | 0.59 |
| N#Cc1ccc2[nH]c(O)c(-c3ccc(CN4CCOCC4)cn3)c2c1 | 4.77 |
| Cc1ncc(NC(=O)c2ccc(CN3CCN(C)CC3)c(C(F)(F)F)c2)cc1Nc1nccc(-c2cccnc2)n1 [flumatinib] | 3.69 |
| CC(C)NCCN(C(C)C)S(=O)(=O)c1ccc(Cl)cc1Cl | -2.09 |
| O=C(NC1(c2ccccc2)CC1)c1c(CN2CCC(N3CCCCC3)CC2)c(-c2cccc(C(F)(F)F)c2)nc2cc(Br)ccc12 | -4.53 |
| NC(=O)c1noc([C@H](CCCC2CCCCC2)CC(=O)NO)n1 | -1.38 |
| COc1cc(OC)c(OC)cc1C=O [asaraldehyde] | -1.97 |
| O=C1NC(=O)C(=Cc2ccc(-c3ccc(F)cc3)o2)S1 (stereo in doubt) | 0.32 |
| COc1ccc(Nc2ccn(-c3ccccc3)n2)cc1 | 3.51 |

Same assay, conditions: 10000 nM; 48 h

| SMILES | inhibition of SARS-CoV-2 cytopathic effect |
| --- | --- |
| O=C(NO)c1ccc(O)c(O)c1 [didox] | -2.13% |
| Cc1ccc2c(c1)=C(c1ccccc1)C(C1=NN(C(=O)CCC(=O)O)C(c3ccc(Br)cc3)C1)C(=O)N=2 (centres undefined) | 0.79% |
| CC(C)[C@@H]1CC[C@@H](C)C[C@H]1O [levomenthol] | -0.2% |
| COc1ccc(C(=O)c2ccccc2O)c(O)c1 [dioxybenzone] | 2.94% |
| c1ccc2c(c1)OC[C@H](CNCCCOc1ccc3c(c1)OCO3)O2 [osemozotan] | 0.79% |
| CC(C)C[C@H](NC(=O)[C@@H](Cc1c[nH]c2ccccc12)NC(=O)[C@H](Cc1ccc(O)cc1)NC(=O)[C@H](CO)NC(=O)[C@H](Cc1c[nH]c2ccccc12)NC(=O)[C@H](Cc1c[nH]cn1)NC(=O)[C@@H]1CCC(=O)N1)C(=O)N[C@@H](CCCNC(=N)N)C(=O)N1CCC[C@H]1C(=O)NCC(N)=O [triptorelin] | 0.84% |
| Cc1cc(N2CCCCC2)nc2ccccc12 | 4.47% |
| Oc1cc(O)cc(O)c1 [phloroglucin] | -2.03% |
| CC(=O)NS(=O)(=O)c1ccc(NC(=O)c2ccccc2C(=O)O)cc1 [phthalylsulfacetamide] | -0.38% |
| C[C@]1(COc2ccc(N3CCC(Oc4ccc(OC(F)(F)F)cc4)CC3)cc2)Cn2cc([N+](=O)[O-])nc2O1 [delamanid] | 1.84% |
| Cc1ccc(/C=N/NC(=O)c2ccccc2Oc2ccccc2)o1 | 0.97% |
| C=CC(=O)Nc1cccc(Nc2nc(Nc3ccc(N4CCN(C(C)=O)CC4)cc3OC)ncc2C(F)(F)F)c1 [rociletinib] | -11.9% |
| COc1ccc(CCN(C)CCc2ccc(OC)c(OC)c2)cc1OC | 3.64% |
| Nc1ncnc2c1ncn2[C@H]1CC[C@@H](CO)O1 [dideoxyadenosine] | 4.14% |
| C[C@H](Oc1cc(-c2cnn(C3CCNCC3)c2)cnc1N)c1c(Cl)ccc(F)c1Cl [crizotinib-(S)] | 54.7% (active) |
| C[C@]12CCC(=O)C=C1CC[C@@H]1[C@@H]2C(=O)C[C@]2(C)C(=O)CC[C@@H]12 [adrenosterone] | 2.11% |
| CC(=O)OCC(=O)[C@@]1(O)[C@@H](C)C[C@H]2[C@@H]3CCC4=CC(=O)C=C[C@]4(C)[C@@]3(F)[C@@H](O)C[C@@]21C [betamethasone-acetate] | -0.935% |
| C/C=C/C[C@@H](C)C(=O)[C@H]1C(=O)N[C@@H](C(C)C)C(=O)N(C)CC(=O)N(C)[C@@H](CC(C)C)C(=O)N[C@@H](C(C)C)C(=O)N(C)[C@@H](CC(C)C)C(=O)N[C@@H](C)C(=O)N[C@H](C)C(=O)N(C)[C@@H](CC(C)C)C(=O)N(C)[C@@H](CC(C)C)C(=O)N(C)[C@@H](C(C)C)C(=O)N1C [valspodar] | 8.33% |
| Nc1ncnc2c1c(COc1cccc(Cl)c1)nn2C1CCOCC1 | -0.4% |
| N#Cc1ccc(-c2ccc(S(=O)(=O)Nc3cccc(N)n3)cc2)cc1 | 1.78% |

| SMILES | inhibition of SARS-CoV-2 cytopathic effect |
| --- | --- |
| CN(C)c1cc(CNCC(C)(C)C)c(O)c2c1C[C@H]1C[C@H]3[C@H](N(C)C)C(O)=C(C(N)=O)C(=O)[C@@]3(O)C(O)=C1C2=O [omadacycline] | -1.14% |
| O=C(O)c1ccccc1O [salicylic-acid] | 1.57% |
| O=C(Oc1cc(S(=O)(=O)c2ccccc2)ccc1[N+](=O)[O-])c1ccc(Cl)cc1 | -0.09% |
| NCCc1c[nH]c2ccc(C(N)=O)cc12 [5-carboxamidotryptamine] | 1.89% |
| CC1CCC(NC(=O)N(CCCl)N=O)CC1 (centres undefined) [semustine] | 0.45% |
| CN(C)C(=O)COC(=O)Cc1ccc(OC(=O)c2ccc(NC(=N)N)cc2)cc1 [Camostat mesylate] | -0.11% |
| CCCCCCCCCCC(O)C1C=CC2C(=O)N(c3ccccc3)C(=O)C2N1Nc1ccc([N+](=O)[O-])cc1 (centres undefined) | 8.83% |
| COc1ccc(N(C)c2nc(C)nc3ccccc23)cc1 [verubulin] | 2.5% |
| CC=CC1=C(C(=O)O)N2C(=O)[C@@H](NC(=O)[C@H](N)c3ccc(O)cc3)[C@H]2SC1 (mixture of isomers) [cefprozil] | 8.62% |
| CCOc1ccc(Nc2nc(-c3c(C)nc4ccccn34)cs2)cc1 | 1.71% |
| O=C(O)CC/C=C\C[C@@H]1CO[C@H](c2ccccc2Cl)O[C@@H]1c1ccccc1O (racemic) | -2.08% |
| N#Cc1ccc2[nH]c(O)c(-c3ccc(CN4CCOCC4)cn3)c2c1 | 11.4% |
| Cc1ncc(NC(=O)c2ccc(CN3CCN(C)CC3)c(C(F)(F)F)c2)cc1Nc1nccc(-c2cccnc2)n1 [flumatinib] | 66.1% (active) |
| CC(C)NCCN(C(C)C)S(=O)(=O)c1ccc(Cl)cc1Cl | -5.49% |
| O=C(NC1(c2ccccc2)CC1)c1c(CN2CCC(N3CCCCC3)CC2)c(-c2cccc(C(F)(F)F)c2)nc2cc(Br)ccc12 | -13.1% |
| NC(=O)c1noc([C@H](CCCC2CCCCC2)CC(=O)NO)n1 | -7.78% |
| COc1cc(OC)c(OC)cc1C=O [asaraldehyde] | 0.07% |
| O=C1NC(=O)C(=Cc2ccc(-c3ccc(F)cc3)o2)S1 (stereo in doubt) | 1.47% |
| COc1ccc(Nc2ccn(-c3ccccc3)n2)cc1 | 4.1% |
